# DT40 TDP1 CPT = DT40-hTDP1 cell growth loss with CPT | AID 686979 | Potency, µM (doses to about 46.2 µM), most hits filed as inhibitors | 420,000 tested, 12% active | chicken DT40 Tdp1-/-;hTDP1 cells + 20 nM CPT, ATP luminescence, 48 h; note: nearly all actives have a fitted effect of over 55% in size
#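 Chicken DT40 Tdp1-/- cells stably complemented with human TDP1 were seeded at 400 cells/well in medium containing 20 nM camptothecin, exposed to pin-transferred compounds, and grown at 37 °C for at least 48 hr. Viability was read as ATP luminescence.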
# HT1080NT lethal = kills 2HG-producing HT-1080-NT fibrosarcoma cells; 360,000 tested, 1.6% active; HT-1080-NT fibrosarcoma viability, CellTiter-Glo ATP luminescence, 48 h; Potency, µM (top dose mostly 46.1 µM), most hits filed as cytotoxic;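 note: NT is the 2HG producing partner of a matched IDH1 knockdown line; nearly all actives have a fitted effect of over 55% in size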
#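 Toxicity toward the 2HG-producing NT line was scored as %Activity, normalised to DMSO and no-cell wells, from CellTiter-Glo luminescence after 48 hours' treatment.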
# IL1B secr inh = inhibitors of inflammasome signaling (IL-1 beta secretion); 360,000 tested, 4.7% active; activity change, % at 57.5 µM; AID 743279; THP-1 LPS/ATP IL-1B secretion, AlphaLISA, 16 h; stronger effect = lower value; in the data active = activity change below about -50%; inconclusive = mostly about -30% to -49%
#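 Secreted IL-1B measured by AlphaLISA bead assay after 16 h compound exposure of THP-1 cells; compounds (final up to 57.5 uM) added 1 h before LPS (250 ng/mL) and ATP (1.25 mM) stimulation; lower signal means less secretion.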
# DT40 TDP1 no CPT = qHTS for Inhibitors of human tyrosyl-DNA phosphodiesterase 1 (TDP1): qHTS in cells in absence of CPT | Potency, µM (doses to about 46.2 µM), hits mostly inhibitors | 420,000 tested, 15% active | DT40 Tdp1-/- hTDP1 cells, no CPT, ATP luminescence, 48 h; note: nearly all actives have a fitted effect of over 55% in size
#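 Compound effects on proliferation are scored in DT40 Tdp1-/-;hTDP1 cells in the absence of CPT. ATP levels (CellTiter-Glo luminescence) are recorded after a ≥48 hr, 37 °C incubation.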
# HT1080 IDH1KD tx = HT-1080 IDH1 knockdown cell toxicity (counter line) | HT-1080 IDH1 knockdown viability, ATP luminescence, 48 h | Potency, µM (top dose mostly 46.1 µM), usual class: cytotoxic | 360,000 tested, 2% active | AID 686971
#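 Viability of IDH1-knockdown HT-1080 fibrosarcoma cells was assessed by CellTiter-Glo after 48 h at 37 °C with titrated compound; concentration-effect curves were classified by fit quality and response size.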
# Numbers stand for hits; i = inactive; ? = inconclusive; nt = no result given; [ ] = dose if it differs, or a comment. Rows were chosen to be rich in hits. Some 19% of all compounds tested hit in one or more screens of this group. Unless noted, calls come from the whole dose curve; as a rule, active = well fitted curve in the direction sought with a large enough effect; inconclusive = small, poorly fitted or top-dose-only effect, or another doubt; inactive = no such curve, though single readings can be large; an effect the other way counts as inactive or inconclusive.
SMILES,DT40 TDP1 CPT,HT1080NT lethal,IL1B secr inh,DT40 TDP1 no CPT,HT1080 IDH1KD tx
Cc1cccc(-c2nnc(-c3ccc4ccccc4c3)o2)c1,i,i,i,?,i
COc1ccc(C2(CNC(=O)c3cc([N+](=O)[O-])cc([N+](=O)[O-])c3)CCCC2)cc1OC,21µM,i,i,16µM,i
Cc1nc(Cl)sc1C(=O)Nc1ccc(F)cc1,i,i,i,i,i
COc1ccccc1CN1Cc2cccc3c2[C@@H](CC1=O)[C@H](O)[C@H](O)C3,i,i,i,i,i
CCOc1ccc(S(=O)(=O)NCCC(=O)NCCCSc2ccccc2)cc1,i,i,i,?,i
CCOC(=O)c1c(NC(=O)CSc2ncnc3[nH]ncc23)sc2c1CCC(C)C2 (stereo unspecified),i,?,i,?,?
Cn1c(=O)[nH]c(=O)c2c1nc(N1CCN(Cc3ccccc3)CC1)n2CCCc1ccccc1,12µM,i,i,16µM,i
Cc1cc2c(cc1C)N(C(=O)CCl)CC(=O)N2,2.3µM,?,-65,2.6µM,23µM
c1ccc(-c2cn3c4c(sc3n2)CCCC4)cc1,?,11µM,i,?,?
Cc1cc(N2C3CCC2CC(O)(c2ccc(F)cc2)C3)nc(-c2ccccc2)n1 (stereo unspecified),?,14µM,-56,?,i[9.24 µM]
COc1cc([C@@H]2c3cc4c(cc3C(OC3OC5COC(C)OC5C(O)C3O)C3COC(=O)[C@@H]32)OCO4)cc(OC)c1O (stereo partly specified),0.19µM,nt,nt,0.21µM,nt
CCCN1C(=O)C2(c3ccccc31)c1c(oc3ccccc3c1=O)C(=O)N2CCO (stereo unspecified),i,nt,nt,i,nt
Cc1ccc(S(=O)(=O)Nc2cccc(-c3cn4ccsc4n3)c2)cc1,?,?,i,21µM,?
O=C1C(NS(=O)(=O)c2cccs2)=C(N2CCN(c3cccc(C(F)(F)F)c3)CC2)C(=O)c2ccccc21,16µM,?,i,23µM,?
Cc1cccc(NC(=O)c2ccc(F)c(S(=O)(=O)N3CCC4(CC3)OCCO4)c2)c1,?,i,i,?,i
CCc1ccc(-n2c(=O)c3c(C)c(C(=O)N(C)C)sc3n(Cc3ccccc3C#N)c2=O)cc1,i,nt,nt,i,nt
CO/N=C/NC(=O)N1OC[C@@H]2COc3ccc4ccccc4c3[C@@H]21,i,i,i,i,i
Fc1ccc(F)c(NC(=S)NCCc2ccccc2)c1,16µM,?,-66,16µM,i
CCn1c(CC(=O)Nc2ccccc2F)nnc1SCC(=O)NC1CCCC1,i,i,i,i,i
CCOC(=O)c1ccsc1NC(=O)c1ccco1,i,i,i,i,i
O=C(N[C@@H]1C/C=C\C[C@H](CC(=O)N(CCO)Cc2ccccc2)C(=O)N[C@@H](Cc2ccccc2)COC1=O)OCC1c2ccccc2-c2ccccc21,16.4µM,i,i,16.4µM,i
CC(C)C(CCNC1CCN(C)CC1)c1ccc(Cl)cc1 (stereo unspecified),4.6µM,?,-52,3.3µM,?
COC(=O)c1c(SCC(=O)Nc2cc(C)cc(C)c2)[nH]c2ccccc2c1=O,23.1µM,nt,nt,?,nt
CC(C)(C)C(=O)Nc1cc2c3c(c1)CCN3C(=O)CC2,i,i,i,i,i
COc1cccc(NC(=O)CN(C)C(=O)CN2C(=O)NC(C)(c3ccc4ccccc4c3)C2=O)c1 (stereo unspecified),?,i,i,?,?
SMILES,DT40 TDP1 CPT,HT1080NT lethal,IL1B secr inh,DT40 TDP1 no CPT,HT1080 IDH1KD tx
O=[N+]([O-])c1ccc2c(c1Nc1ccccc1Cl)=NC1(CCCCC1)N=2,i,i,i,i,i
CC(C)(C)OC(=O)CC(S(=O)(=O)c1ccccc1)S(=O)(=O)c1ccccc1,1.3µM,?,-51,0.92µM,?
O=C1N[C@@H](Cc2ccccc2)COC(=O)[C@H](Cc2ccc(F)cc2)CC/C=C/C[C@@H]1CC(=O)N(CCO)Cc1ccccc1,?,i,?,?,?
CC1CCCCN1C(=O)CSc1nc2cc3c(cc2c(=O)n1Cc1ccc2c(c1)OCO2)OCO3 (stereo unspecified),21µM,i,?,23µM,i
O=C(NNC(=O)C1CCN(S(=O)(=O)c2ccccc2C(F)(F)F)CC1)c1ccccc1O,?,i,i,?,?
O=C(Nc1ccccc1Cl)c1cc(C2CCCN(C(=O)C3CCCCC3)C2)on1 (stereo unspecified),?,i,i,?,?
COc1cc(C(=O)NC(C)CCc2ccccc2)cc(OC)c1OC (stereo unspecified),i,i,i,i,i
Cc1csc(NC(=O)c2ccc(Cl)nc2)n1,i,i,i,i,i

# Compound activity as filed in PubChem.
